Results published in PMC5540273 (PLoS ONE, 2017).

Each compound was assayed on LYN. Details: concentration: 1 μM, replicates: in singlicate; n = 1.
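Also: KINOMEscan kinase panel screen.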

Structure (SMILES)	%Inh
Nc1ncnc2c1nc(-c1ccccc1)n2-c1ccccc1 [SKF-97293]	8%
CC(=O)Nc1nc2cnc(Nc3cc(NC(=O)c4cccc(C5(C#N)CC5)c4Cl)ccc3C)nc2s1	79%
c1ccc(Oc2ccc(Nc3ccnc4cc(-c5ccc(CNCCN6CCOCC6)o5)ccc34)cc2)nc1 [GW567145]	28%
Cn1cc(-c2[nH]c3cc(NC(=O)[C@H](N)C4CCCCC4)cc4c3c2C=NNC4=O)cn1	76%
CC(C)c1nc(-c2cccc(NS(=O)(=O)c3c(F)cccc3F)c2F)c(-c2ccnc(Nc3ccc(N4CCOCC4)nc3)n2)s1 [GSK2008607]	98.5%
COc1cc(Nc2nccc(-c3c(-c4cccc(NC(=O)c5c(F)cccc5F)c4)nn4ccccc34)n2)cc(OC)c1OC [GSK323521]	28%
COc1cc(Nc2nccc(N3CCC(NC(=O)c4cc5ccccc5s4)C3)n2)cc(OC)c1OC (stereo not shown) [GSK1379760]	31%
Fc1ccc(-c2ncn(C3CCNCC3)c2-c2ccnc(Oc3ccc(-c4ccccc4)cc3)n2)cc1 [SB-245391]	9%
COc1cc2c(cc1OCCN1CCNCC1)ncc1c3ccc(C#N)cc3[nH]c21	0%
Cl.Cl.NCC(NCc1ccc(-c2ccnc3[nH]ccc23)s1)c1ccccc1 (stereo not shown) [GSK1321565]	0%
O=c1[nH]cc(-c2ccc(N3CCOCC3)cc2)c2sc(-c3cn[nH]c3)cc12 [GSK2276055]	0%
O=C(Nc1cccc(-c2nn3ccccc3c2-c2ccnc(Nc3cccc(F)c3)n2)c1)c1c(F)ccc(F)c1Cl [GSK357952]	83%
COC(=O)Nc1nc2cc(Oc3ccc(NC(=O)Nc4cc(C(F)(F)F)ccc4F)cn3)ccc2[nH]1.Cl.Cl [GW681170]	36%
COCCOCCOc1cc2ncc3c4ccc(C#N)cc4[nH]c3c2cc1OC	31%
c1ccc(-c2n[nH]cc2Nc2ccnc3ccccc23)nc1 [GW694077]	0%
C[C@@H](Oc1cc(-n2cnc3cc(-c4ccnc(NCCS(C)(=O)=O)c4)ccc32)sc1C(N)=O)c1ccccc1Cl [GSK907232]	0%
CN1CCN(CCCNc2nccc(-c3c(-c4ccc(F)cc4)nn4cc(C(F)(F)F)ccc34)n2)CC1 [GW621581]	0%
Oc1cc(Nc2ccnc3cc(I)ccc23)ccc1F [GW552771]	20%
COc1ccc(-c2coc3ccc(-c4nnc(SCc5ccc(OC)c(C(F)(F)F)c5)o4)cc23)cc1	0%

Structure (SMILES)	%Inh
Cl.c1ccc(-c2ccc3c(Nc4ccc5[nH]ncc5c4)ccnc3c2)nc1 [GW440137]	31%
COc1ccc(CNC(=O)NC2CCN(c3ccnc(Nc4ccc(F)cc4)n3)CC2)cc1 [GSK1379788]	0%
Cn1cc(-c2ccc3c(c2)CCN3C(=O)Cc2cccc(Cl)c2)c2c(N)ncnc21 [GSK2606590]	15%
Cl.NC(=O)c1cccc(Nc2nccc(Nc3ccc(Oc4c(Cl)cccc4Cl)c(Cl)c3)n2)c1 [GW659009]	34%
Cc1ccc(F)c(C(=O)Nc2cccc(-c3nn4ccccc4c3-c3ccnc(Nc4cccc(F)c4)n3)c2)c1F [GSK361061]	73%
Cc1occc1-c1ncc(OC[C@@H](N)Cc2c[nH]c3ccccc23)cc1-c1ccc2[nH]nc(C)c2c1.O=C(O)C(F)(F)F [GSK682037]	39%
Cc1cccc(Nc2nc(N[C@H]3CCNC3)ncc2C(N)=O)c1.Cl [GSK2197149]	26%
CN(c1ccc(NC(=O)Nc2cc(C(F)(F)F)ccc2F)cc1)c1ccnc(Nc2ccc(S(N)(=O)=O)cc2)n1 [GW809893]	96.4%
CNC(=O)c1ccccc1Nc1nc(Nc2ccc(N3CCOCC3)cc2)ncc1Cl.Cl [GSK1576028]	92.6%
Cl.Cl.NCC(NC(=O)c1cc(-c2ccccc2)c(-c2ccnc3[nH]ccc23)s1)c1ccccc1 (stereo not shown) [GSK1321561]	66%
NCCCC(NC(=O)c1cc(Br)c(-c2ccnc3[nH]ccc23)s1)c1ccccc1.O=C(O)C(F)(F)F.O=C(O)C(F)(F)F (stereo not shown) [GSK1287544]	0%
O=C(Nc1cccc(Oc2ccc3nc(NC(=O)C4CC4)cn3n2)c1)c1ccccc1C(F)(F)F	57%
Nc1n[nH]c2cnc(-c3ccccc3)cc12 [SB-642124]	3%
CN1CCN(Cc2cccc(-c3ccc4c(Nc5ccc(Oc6ccccc6)cc5)ccnc4c3)c2)CC1 [GW578342]	58%
Nc1ncc(-c2cccnc2)c2scc(-c3ccc4c(c3)CCN4C(=O)Cc3ccccc3)c12 [GSK683281]	45%
O=C(Nc1cccc(-c2nn3ncccc3c2-c2ccnc(Nc3ccccc3)n2)c1)c1c(F)cccc1F [GSK198271]	99.4%
Cl.c1ccc(-c2ccc3c(Nc4ccc5[nH]ccc5c4)ccnc3c2)nc1 [GW440138]	47%
Cc1ccc(C(=O)Nc2ccc(Nc3ccnc4cc(-c5nccs5)ccc34)cc2O)cc1.Cl [GW494702]	65%
